The list is not random: actives were taken first. Their share in the collection is about 3.5%.
MITF inh: MITF inhibitors, primary screen, biochemical, AlphaScreen, human. Microphthalmia-associated transcription factor (Homo sapiens), O75030. AlphaScreen MITF homodimerization, bead proximity signal. inhibition, % at 2.6 µM. 0.91% of 650,000 active. AID 1259374, 2018; in the data active means inhibition above about 50%;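 further: 0% = vehicle wells with protein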
TEAD-YAP inh: TEAD-YAP interaction inhibition, primary screen, TEAD-YAP interaction inhibitor project, luminescence, HEK-TIYL cells; TEAD-Gal4/YAP UAS-luciferase luminescence; inhibition, % at 9.12 µM; 1.4% of 640,000 active; AID 1259422, 2018; in the data active means inhibition above about 32%;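 further: 0% = median of test compound wells and 100% = reference inhibitor wells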
GPR151 ag: activators of human GPR151, primary screen, cell-based, PathHunter beta-arrestin, luminescence | G-protein coupled receptor 151 (Homo sapiens), Q8TDV0 | activation, % at 11.2 µM | AID 1508602, 2020 | 1% of 650,000 active | PathHunter beta-arrestin GPR151 cells; in the data active means activation above about 4.9%;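 further: 0% = median of compound wells and 100% = cells with positive control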
FBW7 activator: FBW7 E3 ligase activators, primary screen, biochemical, AlphaScreen, human; 0.13% of 650,000 active; F-box/WD repeat-containing protein 7 (Homo sapiens), Q969H0; normalized activity (activation), % at 26.1 µM; AlphaScreen FBW7–phospho-cyclin E peptide binding, activator screen; in the data active means normalized activity above about 1.9%;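 further: purified mutant Fbw7 with reduced substrate affinity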
GPR151 confirm: GPR151 activators, triplicate retest, confirmation, cell-based, PathHunter beta-arrestin, luminescence | shares compounds with GPR151 ag | GPR151 PathHunter beta-arrestin cells, 90 min; % of EA-reagent control over plate median | activation, % at 11.2 µM | 6,700 tested, under 10 active | AID 1508609, 2020;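 active means mean percent activation across replicates above the confirmation screen cutoff of 4.91%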
GPR119 counter: GPR119 activators in beta-arrestin cells, counter-screen for GPR151 activator project, cell-based, PathHunter beta-arrestin, luminescence, triplicate. 0.3% of 6,700 active. shares compounds with GPR151 ag. activation, % at 11.2 µM. 90 min; 0 = compound-well median, 100 = enzyme-acceptor control;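 active means mean percent activation in the counterscreen above 29.09%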;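 further: counterscreen on off-target GPR119 to flag nonselective hits from the GPR151 activator screen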
Target sequence (Q8TDV5 whole entry, looked up): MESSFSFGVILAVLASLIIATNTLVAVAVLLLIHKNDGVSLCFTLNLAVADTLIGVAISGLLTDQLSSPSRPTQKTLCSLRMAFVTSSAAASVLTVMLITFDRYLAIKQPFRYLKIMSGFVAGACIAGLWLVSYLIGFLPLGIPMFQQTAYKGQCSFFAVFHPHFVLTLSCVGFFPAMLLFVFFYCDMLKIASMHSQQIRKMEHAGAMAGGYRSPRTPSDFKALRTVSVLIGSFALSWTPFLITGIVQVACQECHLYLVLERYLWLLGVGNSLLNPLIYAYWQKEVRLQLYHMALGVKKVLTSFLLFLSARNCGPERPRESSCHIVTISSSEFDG
* marks the source's active call; other numbers are inactive results; nt = no result given; ! = not active in a repeat.

SMILES	MITF inh	TEAD-YAP inh	GPR151 ag	FBW7 activator	GPR151 confirm	GPR119 counter
O=C1C(N2CCCCC2)=C(N2CCOCC2)C(=O)c2ccccc21	5	10	0	0	nt	nt
COc1ccc(OC)c(NS(=O)(=O)c2ccc(C(C)(C)C)cc2)c1	15	7	1	0	nt	nt
Cc1cccc(Nc2nc(N3CCCC3)nc(N3CCCC3)n2)c1	4	1	5.6*	0	1	4
COc1ccc(C(=O)Nc2ccc(C(=O)NCCc3ccccc3)cc2)cc1	9	-6	5.2*	0	0	-4
COC(=O)c1ccc2c(=O)n(CCc3ccc(S(N)(=O)=O)cc3)c(SCc3c(F)cccc3F)nc2c1	23	0	16*	0	0	1
O=C(NCCc1ccccc1)c1ccc(Br)cc1	-23	14	-3	0	nt	nt
Oc1ccccc1C1CC(c2ccc(Br)cc2)=NC(c2ccc(Cl)cc2)N1 (stereo not given)	4	-25	-1	0	nt	nt
CC(C)NCCOCCOc1cccc(Cl)c1	42	6	8.4*	0	-1	-13
CCOC(=O)c1cccc(Nc2nc(-c3ccccc3Cl)nc3ccccc23)c1	2	11	0	0	nt	nt
Cc1ccc(Cl)c(OCC(=O)Nc2sc(C)c(C)c2C#N)c1	2	-8	1	0	nt	nt
COc1ccc(CNC(=O)C2CCN(C(=O)c3ccc(Br)cc3)CC2)cc1	2	2	6.4*	0	0	5
CC(C)(O)c1ccccc1CC[C@@H](SCC1(CC(=O)O)CC1)c1cccc(/C=C/c2ccc3ccc(Cl)cc3n2)c1	4	-8	6.7*!	0	0	1
COc1ccc(CCc2nnc(CCC(=O)NCCc3ccccc3F)o2)cc1	1	-4	6.5*	0	0	-4
Cc1ccccc1NC(=O)C1C2C=CC(O2)C1C(=O)O (stereo not given)	-5	-2	0	0	nt	nt
CCC(CO)Nc1ccc2ncc(-c3ccc(C)cc3)n2n1 (stereo not given)	14	24	0	0	nt	nt
O=C(O)/C=C\C(=O)Nc1ccc(Cl)c(Cl)c1	19	1	0	0	nt	nt
CCOC(=O)c1cccc(Nc2nc(-c3ccccc3)nc3ccccc23)c1	17	4	5.9*	0	0	-1
O=S(=O)(NCCNC/C=C/c1ccc(Br)cc1)c1cccc2cnccc12	-12	5	1	0	nt	nt
CC(=O)N1c2ccccc2NC2=C(C(=O)CC(C)(C)C2)C1c1ccccn1 (stereo not given)	-21	-9	5.2*	0	0	8
COc1ccc(Cl)cc1NC(=O)c1sc2nc(C)nc(N3CCC(C)CC3)c2c1C	-9	9	1	0	nt	nt
CN(CC(=O)Nc1ccc(C(N)=O)cc1)Cc1ccc(C(C)(C)C)cc1	-1	-8	1	0	nt	nt
COc1ccccc1-c1nnc2sc(-c3ccc4c(c3)OCCO4)nn12	-10	53*	5.7*	-1	1	9
Clc1ccccc1Nc1nccn2c(-c3ccsc3)cnc12	1	-28	0	-1	nt	nt
O=C(Cc1ccccc1)N1CCC(=O)N(CC2CC2)CC1	10	0	9.9*	0	0	1
CC(=O)CN(CC(=O)O)S(=O)(=O)c1ccc(C)cc1	-4	4	1	0	nt	nt
SMILES	MITF inh	TEAD-YAP inh	GPR151 ag	FBW7 activator	GPR151 confirm	GPR119 counter
Cc1ccc(C(=O)COC(=O)CN2C(=O)C3C4C=CC(C4)C3C2=O)cc1[N+](=O)[O-] (stereo not given)	1	3	13*	0	0	10
COc1ccc(C(=O)N(CCCO)C(C)C(=O)NC2CCCCC2)cc1OC (stereo not given)	15	4	5.1*	1	1	4
Cc1nn(C)c(C)c1-c1cncc(C(=O)NC2CCN(Cc3ccccc3)CC2)c1	-7	2	5.5*	0	1	-2
N#Cc1ccc(C(=O)OCCN2CCCC2=O)cc1 (tested in a mixture with another compound)	4	1	-1	0	nt	nt
O=C(OCC(=O)C12CC3CC(CC(C3)C1)C2)C1COc2ccccc2O1 (stereo not given)	5	5	1	0	nt	nt
CCOc1cc(/C=N/NC(=O)c2nnn(-c3nonc3N)c2CC)ccc1O	11	14	6.9*	0	0	-1
CC(C)(C)NS(=O)(=O)c1ccc(NC(=O)COc2ccc(Br)cc2)cc1	4	1	16*	0	1	14
CC(=O)c1cccc(NC(=O)Nc2ccc3ccccc3c2)c1	-8	-56	0	0	nt	nt
CC(C)CCN(C)C1CCN(S(=O)(=O)c2ccc([N+](=O)[O-])cc2)CC1	5	-2	0	0	nt	nt
C=CCNC(=O)NC(=O)COC(=O)Cc1n[nH]c(=O)c2ccccc12	-10	-4	5	0	nt	nt
COc1ccc(C(=O)NC2CC2)cc1OC1CCN(C2Cc3ccccc3C2)CC1	4	-23	11*	0	0	-1
c1ccc(CNc2cc(-c3ccncc3)nc(-c3ccccn3)n2)cc1	3	7	0	-1	nt	nt
Cc1cccc(NC(=O)CSc2nc3n[nH]c(C)c3c(=N)n2-c2ccc(Br)cc2)c1	3	3	5.8*	0	0	5
CS(=O)(=O)N1CCN(C(=O)c2cccnc2)CC1	8	5	1	0	nt	nt
CCc1nnc(-c2cc3ccccc3n2CC(=O)Nc2cccc(Cl)c2)o1	-9	9	5.3*	0	0	-9
C=CCNS(=O)(=O)c1cc(C(=O)Nc2ccc(OCC)cc2)ccc1F	7	26	5.7*	0	0	-1
COc1ccc(OC)c(/C=C2\SC(=N)N(c3ccc4c(c3)OCO4)C2=O)c1	0	6	0	0	nt	nt
CC(C)N(CCNC(=O)c1cccc(NCCCN2CCCC2=O)c1)C(C)C	3	-1	5.0*	0	-1	5
C[n+]1ccccc1/C=C/c1ccccc1	9	0	0	0	nt	nt
CCN(CC)CCN1C(=O)C(O)=C(C(=O)c2cc3ccccc3o2)C1c1ccc(C)o1 (stereo not given)	-20	-7	6.1*	0	0	-6
CC(=O)Nc1ccc(/C=C(\c2nc3ccccc3[nH]2)S(=O)(=O)c2ccccc2)cc1	6	-3	6.6*	0	0	3
CC(=O)c1cccc(NC(=O)CSc2ccc(-c3ccccn3)nn2)c1	47	5	-4	-2	nt	nt
CCOc1ccc(/C=C2/N=C(c3cncc(Br)c3)OC2=O)cc1	18	4	5.0*	0	0	-11

Source: PubChem
